Reference: PubChem BioAssay (NCI)
The panel holds about 83,000 compounds, 20% with a hit somewhere; the sample as a whole holds those more often.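 How to read the values: 0–100, growth inhibition (40 = 60% inhibited); 0, no net growth; -100 to 0, cell death (-40 = 40% of starting cells died; -100 = all dead).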 Values without a mark were called inactive. Activity calls are given as the source filed them. Rule for the calls: active = growth percent below 10; inactive = the rest.

How the values were obtained:
Assay in all cases: NCI-60 one-dose screen, 48 h (100 = growth as untreated, 0 = no growth, -100 = all killed)
Conditions in all cases: 10 µM unless noted
SR leukemia = system: SR leukemia
RPMI-8226 leukemia = system: RPMI-8226 leukemia
OVCAR-8 ovarian = system: OVCAR-8 ovarian
OVCAR-5 ovarian = system: OVCAR-5 ovarian
OVCAR-4 ovarian = system: OVCAR-4 ovarian
SK-OV-3 ovarian = system: SK-OV-3 ovarian
IGROV1 ovarian = system: IGROV1 ovarian
OVCAR-3 ovarian = system: OVCAR-3 ovarian
HS 578T breast = system: HS 578T breast
NCI/ADR-RES ovarian = system: NCI/ADR-RES ovarian
T-47D breast = system: T-47D breast
BT-549 breast = system: BT-549 breast
MDA-MB-435 melanoma = system: MDA-MB-435 melanoma
SW-620 colon = system: SW-620 colon
MCF7 breast = system: MCF7 breast
HCT-116 colon = system: HCT-116 colon
HCC-2998 colon = system: HCC-2998 colon
KM12 colon = system: KM12 colon

| SMILES | growth (SR leukemia) | growth (RPMI-8226 leukemia) | growth (OVCAR-8 ovarian) | growth (OVCAR-5 ovarian) | growth (OVCAR-4 ovarian) | growth (SK-OV-3 ovarian) [%] | growth (IGROV1 ovarian) | growth (OVCAR-3 ovarian) | growth (HS 578T breast) | growth (NCI/ADR-RES ovarian) | growth (T-47D breast) | growth (BT-549 breast) | growth (MDA-MB-435 melanoma) | growth (SW-620 colon) | growth (MCF7 breast) | growth (HCT-116 colon) | growth (HCC-2998 colon) | growth (KM12 colon) |
| --- | --- | --- | --- | --- | --- | --- | --- | --- | --- | --- | --- | --- | --- | --- | --- | --- | --- | --- |
| O=C(NCc1cn(Cc2cccc(Oc3ccccc3)c2)nn1)c1cccnc1NCc1ccc(Cl)cc1 | 19.3% | -9.55% (active) | 32.6% | 51.5% | 43.8% | 21.4 | 60.1% | 2.33% (active) | 23.8% | 0.306% (active) | 31.9% | 41.1% | -2.51% (active) | 36.9% | 14.9% | 22.1% | 9.38% (active) |  |
| CCNCCNc1cc(-c2ccc(C#N)cc2)c(C#N)c2nc3ccccc3n12 | -1.04% (active) | 51.6% | 38.7% | 75.6% | -34% (active) | 87.4 | 47.7% | -47.7% (active) | 25.2% | 60.9% | 37.5% | 40.4% | 13.9% | -30.2% (active) | 57.8% | -27.2% (active) | 41% | 29% |
| COc1c(C)cnc(CSc2nc(-c3ccc(C)cc3)cn2-c2ccc(Cl)cc2)c1C | 74.8% | 89.9% | 98.5% | 97.5% | 90.2% | 91 | 93.4% | 93.5% | 105% | 95.5% | 88.1% | 102% | 110% | 100% | 102% | 79.8% | 106% | 105% |
| Cn1nnnc1-c1ccc(N)cc1 | 87.6% | 103% | 107% | 94.1% | 100% | 95.8 | 99.2% | 101% | 96.8% | 98.1% | 87.2% | 93.4% | 99.5% | 104% | 90.9% | 84.6% | 100% | 99.4% |
| COc1cc(-c2ccc(N=Nc3c(O)c(C(=O)Nc4ccccc4OC)cc4ccccc34)c(OC)c2)ccc1N=Nc1c(O)c(C(=O)Nc2ccccc2OC)cc2ccccc12 | 41.8% | 97.2% | 99.3% | 99.6% | 98.9% | 103 | 88.3% | 99.3% | 84.8% | 96.4% | 103% | 90.2% | 99.9% | 91.8% | 91.1% | 81.8% | 97.7% | 94.8% |
| O=C1N(c2ccccc2)C(=S)N[C@]12[C@H](c1ccccc1)C1CCCN1[C@]21C(=O)NC2C=CC(Cl)=C[C@H]21 (some centres not stated) | 96% | 73.7% | 78.3% | 117% | 102% | 88 | 95.1% | 106% | 83.6% | 102% | 79.6% | 90.2% | 112% | 101% | 99.1% | 78.1% | 103% | 100% |
| CC(C)N(CCOC(=O)Nc1ccccc1Cl)C(C)C | 89.7% | 96% | 99.7% | 111% | 119% | 102 | 107% | 112% | 95.8% | 105% | 107% | 88.5% | 113% | 103% | 104% | 84.9% | 102% | 104% |
| Nc1c(-c2nc3ccccc3c(=O)[nH]2)nnn1-c1ccc(Cl)cc1 | 56.2% | 90.6% | 56.1% | 97.8% | -4.08% (active) | 68.5 | 83% | 89.2% | 51.1% | 56.4% | 27.2% | 77.8% | 83.3% | 99.2% | 90% | 78.8% | 104% | 82.8% |
| Cc1cc(=O)[nH]c(N/N=C/c2cc(Br)ccc2O)n1 | 28.4% | 31.2% | 16.7% | 39.1% | 7.34% (active) | 19.1 | -0.435% (active) | 6.58% (active) | 69% | 10.2% | 25% | 17.2% | 47.3% | 40.3% | 1.32% (active) | 5.04% (active) | 32.5% | 34.6% |
| C(=C\c1nc2ccccc2[nH]1)/c1nc2ccccc2[nH]1 | 93.3% | 89.9% | 97.6% | 111% | 97.1% | 98.4 | 93.1% | 109% | 100% | 94.3% | 78.2% | 118% | 104% | 108% | 74.4% | 104% | 88.4% | 98.1% |
| COc1cc(C2CC(c3ccc(Nc4nc(Nc5ccc(F)cc5)nc(Nc5ccc(Cl)cc5)n4)cc3)=NN2C(C)=O)cc(OC)c1OC (configuration not stated) | 45.3% | 19.1% | 62.5% | 83.5% | 77.6% | 92.8 | 43.5% | 82.7% | 75.7% | 69.8% | 19% | 13.4% | 95.7% | 87% | 46.6% | 55.1% | 89.3% | 71.2% |
| Cc1nc(Nc2ccc(NC(=S)Nc3ccccc3)cc2)c2ccccc2n1 | 80.5% | 98.6% | 101% | 110% | 121% | 107 | 99.8% | 118% | 96% | 107% | 87.6% | 113% | 112% | 106% | 77.4% | 101% | 104% | 104% |
| CCNCCNc1cc(-c2ccc(C(F)(F)F)cc2)c(C#N)c2nc3cc(Cl)c(Cl)cc3n12 | -49.2% (active) | -41.6% (active) | -64.1% (active) | -92.3% (active) | -81.9% (active) | 67.6 | -77.8% (active) | -88.4% (active) | -53.2% (active) | -79.2% (active) | -53.2% (active) | -2.28% (active) | -92.6% (active) | -81.8% (active) | -70.6% (active) | -88.3% (active) | -88.9% (active) | -77.7% (active) |
| Clc1ccc(/C=N\N=c2\scc(-c3ccc(Cl)cc3)n2/N=C/c2ccc(Cl)cc2)cc1 | 93% | 106% | 99.5% | 105% | 114% | 102 | 103% | 114% | 96.5% | 109% | 96.1% | 107% | 103% | 99.9% | 93.6% | 90% | 104% | 105% |
| CCCNCC(=O)Nc1ccc(C(=O)OC(C)(C)CC)cc1 | 90.6% | 99.8% | 104% | 111% | 118% | 105 | 99.5% | 102% | 105% | 105% | 103% | 77.4% | 113% | 105% | 103% | 84.1% | 99.9% | 104% |
| NC(=S)N/N=C/C(=O)O | 62.9% | 48.1% | 81.9% | 102% | 75.3% | 108 | -32.7% (active) | 26.1% | 84.3% | 88.7% | 40.9% | 95% | 92.5% | 65.7% | 11.7% | 6.98% (active) | 104% | 99.4% |
